For some of these results: Measured potencies and affinities stand elsewhere.

Set-up in all cases: scale not given: direction of the effect not stated beside the values
The target in assay [1] is Protein translocase subunit SecA (Escherichia coli (strain K12)) (UniProt P10408). Kind of assay: Assay to Identify E. coli SecA ATPase Inhibitors. In kind it is functional. To be noted: 30 µM.
For assay [2], the target named is T1, Ubiquitin-activating enzyme e1, putative (Leishmania donovani (strain BPK282A1)) (UniProt E9BSI1).
T1 sequence (whole entry): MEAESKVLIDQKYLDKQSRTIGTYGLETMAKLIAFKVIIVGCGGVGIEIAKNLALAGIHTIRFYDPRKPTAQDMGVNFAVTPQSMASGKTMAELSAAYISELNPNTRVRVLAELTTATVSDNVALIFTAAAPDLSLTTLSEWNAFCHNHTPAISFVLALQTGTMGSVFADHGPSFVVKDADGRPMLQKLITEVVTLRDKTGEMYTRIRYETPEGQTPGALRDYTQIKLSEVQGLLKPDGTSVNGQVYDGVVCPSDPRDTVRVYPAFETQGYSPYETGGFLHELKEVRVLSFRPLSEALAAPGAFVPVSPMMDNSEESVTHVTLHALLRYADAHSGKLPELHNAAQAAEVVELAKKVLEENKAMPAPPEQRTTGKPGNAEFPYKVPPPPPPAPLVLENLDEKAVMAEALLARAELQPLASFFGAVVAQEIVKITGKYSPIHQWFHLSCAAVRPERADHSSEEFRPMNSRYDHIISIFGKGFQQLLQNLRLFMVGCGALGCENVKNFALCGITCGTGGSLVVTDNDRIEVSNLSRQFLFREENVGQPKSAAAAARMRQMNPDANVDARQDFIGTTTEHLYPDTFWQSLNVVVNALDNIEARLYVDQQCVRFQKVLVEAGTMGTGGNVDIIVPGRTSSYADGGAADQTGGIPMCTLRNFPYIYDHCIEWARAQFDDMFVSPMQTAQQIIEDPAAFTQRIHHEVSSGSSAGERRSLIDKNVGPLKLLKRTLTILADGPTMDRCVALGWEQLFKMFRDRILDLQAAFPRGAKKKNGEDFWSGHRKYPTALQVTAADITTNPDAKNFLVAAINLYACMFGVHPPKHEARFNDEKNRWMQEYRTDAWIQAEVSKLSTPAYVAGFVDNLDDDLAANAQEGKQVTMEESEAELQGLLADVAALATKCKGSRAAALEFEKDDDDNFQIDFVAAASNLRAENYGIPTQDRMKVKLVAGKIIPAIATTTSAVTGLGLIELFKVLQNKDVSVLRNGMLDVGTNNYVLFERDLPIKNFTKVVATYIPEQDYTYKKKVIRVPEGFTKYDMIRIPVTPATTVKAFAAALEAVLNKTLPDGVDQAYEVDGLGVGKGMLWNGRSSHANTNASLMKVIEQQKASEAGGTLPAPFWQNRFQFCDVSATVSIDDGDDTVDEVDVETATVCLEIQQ
Kind of assay: Leishmania donovani Ubiquitin Activating Enzyme (LdE1). Format: functional. To be noted: 30 µM.

Assay [3] concerns the target AMP-activated protein kinase, AMPK (Homo sapiens) (UniProt P54646+O43741+P54619+Q9UGJ0+Q9Y478+Q13131+Q9UGI9). Kind of assay: AMP-dependent Kinase enzyme assay. An in vitro enzyme assay that detects ADP turnover that is directly proportional to AMPK activity. This uses naive AMPK that is activated during the assay with MK-8722. Format: functional. As to conditions: 30 µM.

Assay [4] addresses Sialic acid-binding Ig-like lectin 9 (Homo sapiens) (UniProt Q9Y336). The experiment in a line: Hs-Siglec9 ALPHAscreen SOP 20170721. As to conditions: 10 µM.
The test system of the next assay is Trypanosoma cruzi. The experiment in a line: Trypanosoma cruzi phosphomannomutase and mannose-1-phosphate guanylyltransferase assay. Format: functional. To be noted: 10 µM.
Assay [5] addresses T2, Arginase-2, mitochondrial (Homo sapiens) (UniProt P78540).
T2 sequence (whole entry): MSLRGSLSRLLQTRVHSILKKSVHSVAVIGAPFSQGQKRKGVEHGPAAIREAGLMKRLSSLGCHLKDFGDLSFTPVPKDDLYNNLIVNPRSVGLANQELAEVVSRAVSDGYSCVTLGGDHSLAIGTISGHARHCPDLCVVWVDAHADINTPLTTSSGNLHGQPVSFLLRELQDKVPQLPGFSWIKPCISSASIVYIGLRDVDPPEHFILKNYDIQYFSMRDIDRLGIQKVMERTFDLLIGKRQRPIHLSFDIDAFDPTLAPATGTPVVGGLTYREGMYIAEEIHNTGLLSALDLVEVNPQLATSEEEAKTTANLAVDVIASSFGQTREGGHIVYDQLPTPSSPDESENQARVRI
The experiment in a line: in vitro enzyme assay to detect the production of urea directly proportional to the activity of Arginase II. Further: in the data most compounds retested in dose-response had high values. Format: functional. To be noted: 33.3 µM.

In assay [6] the target is T3, Proteasome subunit beta (Trypanosoma cruzi) (UniProt O96673).
T3 sequence (whole entry): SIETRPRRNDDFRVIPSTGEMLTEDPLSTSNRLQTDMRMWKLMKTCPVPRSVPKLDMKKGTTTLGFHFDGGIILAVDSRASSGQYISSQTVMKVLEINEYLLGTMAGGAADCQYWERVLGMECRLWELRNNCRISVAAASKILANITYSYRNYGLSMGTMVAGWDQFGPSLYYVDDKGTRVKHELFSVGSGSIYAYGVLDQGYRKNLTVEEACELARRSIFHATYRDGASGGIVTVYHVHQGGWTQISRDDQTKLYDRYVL
The experiment in a line: Trypanosoma cruzi proteasome chymotrypsin-like activity (TcProtChymo) assay. Further: in the data most compounds retested in dose-response had high values. In kind it is functional. To be noted: 9.37 µM.

The species named for the next assay is Homo sapiens. The experiment in a line: To identify inhibition of the IFN signalling (Jak-Stat) pathway via expression of an eGFP reporter gene under the control of an IFN-stimulated response element (ISRE) containing MxA promoter. In kind it is functional. To be noted: 30 µM.
The target of assay [7] is T4, Tyrosyl-tRNA synthetase, putative (Trypanosoma cruzi (strain CL Brener)) (UniProt Q4DSP6).
T4 sequence (whole entry): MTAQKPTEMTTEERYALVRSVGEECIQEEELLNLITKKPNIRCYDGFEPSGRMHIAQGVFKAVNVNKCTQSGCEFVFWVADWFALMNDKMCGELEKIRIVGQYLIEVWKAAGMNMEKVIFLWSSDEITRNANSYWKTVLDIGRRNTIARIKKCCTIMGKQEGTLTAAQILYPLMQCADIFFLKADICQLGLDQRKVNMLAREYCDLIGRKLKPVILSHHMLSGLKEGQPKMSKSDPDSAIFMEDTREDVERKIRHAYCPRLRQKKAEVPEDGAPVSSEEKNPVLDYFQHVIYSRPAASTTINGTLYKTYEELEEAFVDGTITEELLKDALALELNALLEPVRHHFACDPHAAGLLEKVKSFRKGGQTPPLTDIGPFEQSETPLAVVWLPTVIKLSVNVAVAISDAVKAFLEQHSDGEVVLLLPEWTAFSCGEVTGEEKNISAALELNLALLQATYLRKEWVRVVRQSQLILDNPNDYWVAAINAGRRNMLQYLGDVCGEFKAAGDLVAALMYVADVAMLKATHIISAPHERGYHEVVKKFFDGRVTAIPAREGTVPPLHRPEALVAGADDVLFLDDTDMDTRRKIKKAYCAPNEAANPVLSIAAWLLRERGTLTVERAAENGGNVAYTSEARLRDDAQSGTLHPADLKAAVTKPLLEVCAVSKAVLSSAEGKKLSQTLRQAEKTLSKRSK
Kind of assay: Trypanosoma cruzi tyrosyl tRNA synthetase (TcYRS) _High Tyrosine SOP. Further: in the data most compounds retested in dose-response had high values. In kind it is functional. As to conditions: 30 µM.

The target of assay [8] is T4, Tyrosyl-tRNA synthetase, putative (Trypanosoma cruzi (strain CL Brener)). The experiment in a line: Trypanosoma cruzi tyrosyl tRNA synthetase (TcYRS) SOP. In kind it is functional. As to conditions: 30 µM.
Assay [9] deals with Chromo domain-containing protein 1 (Saccharomyces cerevisiae (strain ATCC 204508 / S288c) (Baker's yeast)) (UniProt P32657). Kind of assay: ScCHD-1 Enzyme Inhibition Assay. Further: in the data most compounds retested in dose-response had high values. In kind it is functional. To be noted: 30 µM.
Chromo domain-containing protein 1 (Saccharomyces cerevisiae (strain ATCC 204508 / S288c) (Baker's yeast)), sequence (P32657 whole entry, the tested form may be a part): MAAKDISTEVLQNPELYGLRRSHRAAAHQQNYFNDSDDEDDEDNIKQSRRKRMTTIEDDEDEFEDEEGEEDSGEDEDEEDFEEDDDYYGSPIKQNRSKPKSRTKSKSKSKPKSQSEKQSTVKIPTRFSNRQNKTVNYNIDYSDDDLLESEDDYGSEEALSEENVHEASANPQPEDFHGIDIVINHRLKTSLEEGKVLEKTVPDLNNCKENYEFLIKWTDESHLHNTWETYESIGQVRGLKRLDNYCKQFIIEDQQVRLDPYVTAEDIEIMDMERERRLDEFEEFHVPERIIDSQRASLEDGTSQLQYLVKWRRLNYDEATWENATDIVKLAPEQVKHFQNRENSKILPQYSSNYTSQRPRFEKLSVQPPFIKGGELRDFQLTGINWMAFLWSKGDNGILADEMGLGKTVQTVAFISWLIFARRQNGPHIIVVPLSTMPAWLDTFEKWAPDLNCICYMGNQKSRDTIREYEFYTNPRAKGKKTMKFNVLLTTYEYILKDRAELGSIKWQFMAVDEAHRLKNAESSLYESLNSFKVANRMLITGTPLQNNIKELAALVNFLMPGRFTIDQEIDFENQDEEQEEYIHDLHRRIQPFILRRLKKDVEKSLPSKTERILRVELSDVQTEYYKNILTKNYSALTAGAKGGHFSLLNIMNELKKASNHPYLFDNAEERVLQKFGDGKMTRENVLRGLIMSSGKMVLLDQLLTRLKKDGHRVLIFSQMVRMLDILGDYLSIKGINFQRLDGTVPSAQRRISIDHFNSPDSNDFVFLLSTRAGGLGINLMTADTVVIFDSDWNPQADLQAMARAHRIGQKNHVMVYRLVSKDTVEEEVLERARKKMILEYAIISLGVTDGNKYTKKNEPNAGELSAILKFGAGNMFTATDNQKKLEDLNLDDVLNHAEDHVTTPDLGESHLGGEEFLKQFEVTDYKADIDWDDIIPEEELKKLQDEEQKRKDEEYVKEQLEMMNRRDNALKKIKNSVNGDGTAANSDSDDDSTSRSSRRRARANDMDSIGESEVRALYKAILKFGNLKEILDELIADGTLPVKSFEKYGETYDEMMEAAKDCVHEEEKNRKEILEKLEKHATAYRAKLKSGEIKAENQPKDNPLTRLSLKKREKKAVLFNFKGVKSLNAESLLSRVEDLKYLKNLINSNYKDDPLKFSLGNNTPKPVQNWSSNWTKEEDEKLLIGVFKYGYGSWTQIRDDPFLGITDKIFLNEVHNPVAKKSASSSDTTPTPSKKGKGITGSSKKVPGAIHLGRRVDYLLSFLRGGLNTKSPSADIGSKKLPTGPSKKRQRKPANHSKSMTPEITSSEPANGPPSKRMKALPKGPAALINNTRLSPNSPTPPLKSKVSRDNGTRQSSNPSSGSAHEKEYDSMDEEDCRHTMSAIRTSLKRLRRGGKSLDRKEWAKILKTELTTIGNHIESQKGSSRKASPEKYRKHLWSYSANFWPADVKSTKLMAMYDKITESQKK

Sialic acid-binding Ig-like lectin 9 (Homo sapiens), sequence (Q9Y336 whole entry): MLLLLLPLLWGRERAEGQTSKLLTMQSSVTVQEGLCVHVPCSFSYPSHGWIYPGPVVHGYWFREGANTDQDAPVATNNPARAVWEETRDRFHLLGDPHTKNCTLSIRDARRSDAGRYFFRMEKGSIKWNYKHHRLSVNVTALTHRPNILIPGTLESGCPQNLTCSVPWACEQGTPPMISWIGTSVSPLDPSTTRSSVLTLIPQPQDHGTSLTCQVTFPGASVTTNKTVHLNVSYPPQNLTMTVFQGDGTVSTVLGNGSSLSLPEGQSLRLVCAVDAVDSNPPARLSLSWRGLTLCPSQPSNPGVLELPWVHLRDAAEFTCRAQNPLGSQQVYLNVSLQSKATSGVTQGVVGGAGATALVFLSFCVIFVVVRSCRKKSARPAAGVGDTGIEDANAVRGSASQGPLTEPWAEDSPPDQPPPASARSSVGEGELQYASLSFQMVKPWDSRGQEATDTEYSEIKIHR
Protein translocase subunit SecA (Escherichia coli (strain K12)), sequence (P10408 whole entry): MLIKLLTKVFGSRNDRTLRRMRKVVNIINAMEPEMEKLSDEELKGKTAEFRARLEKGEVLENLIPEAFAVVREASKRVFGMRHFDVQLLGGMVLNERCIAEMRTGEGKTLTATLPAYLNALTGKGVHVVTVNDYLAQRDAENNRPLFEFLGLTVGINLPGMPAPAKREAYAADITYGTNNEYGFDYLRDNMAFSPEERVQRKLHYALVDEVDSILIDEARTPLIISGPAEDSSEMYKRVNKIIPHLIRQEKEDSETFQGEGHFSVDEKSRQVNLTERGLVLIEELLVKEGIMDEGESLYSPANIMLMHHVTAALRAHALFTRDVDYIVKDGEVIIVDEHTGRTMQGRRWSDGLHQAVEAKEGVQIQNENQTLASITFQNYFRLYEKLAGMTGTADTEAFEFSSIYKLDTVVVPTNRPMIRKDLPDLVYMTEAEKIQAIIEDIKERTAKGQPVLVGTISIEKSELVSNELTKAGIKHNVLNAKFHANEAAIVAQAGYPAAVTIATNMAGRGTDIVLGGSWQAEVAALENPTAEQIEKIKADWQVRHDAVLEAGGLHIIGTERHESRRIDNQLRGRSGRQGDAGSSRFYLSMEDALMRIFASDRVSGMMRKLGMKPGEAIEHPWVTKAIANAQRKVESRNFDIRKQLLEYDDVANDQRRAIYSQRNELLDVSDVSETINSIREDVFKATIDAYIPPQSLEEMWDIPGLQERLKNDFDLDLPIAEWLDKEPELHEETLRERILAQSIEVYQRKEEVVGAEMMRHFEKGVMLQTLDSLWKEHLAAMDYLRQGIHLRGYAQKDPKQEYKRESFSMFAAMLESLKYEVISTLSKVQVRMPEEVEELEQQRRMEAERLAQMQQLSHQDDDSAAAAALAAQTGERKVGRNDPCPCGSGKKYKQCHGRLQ

In the case of `CCn1c(N)nc2cc(C(=O)NCc3ccccc3Cl)cnc21`, the Percent Effect in assay [1] is -5.22%; in assay [2], 8.22%; in assay [3] it was 1.39%; in assay [4] it was -1.08%; with Trypanosoma cruzi, -0.196%; in assay [5], 5.91%. Also, the Percent Effect is 14.9% in assay [6]; 5.03% in the assay listed under Homo sapiens; 7.53% in assay [7]; 17.5% in assay [8]; -4.29% in assay [9].

On to `Cc1oncc1C(=O)N1CCC2(CC1)CC(c1ccccc1)C(=O)N2C` (stereo unspecified), for which the Percent Effect in assay [1] was -3.51%; in [2], -16%; in assay [3], -4.85%; in [4], 1.07%; in the assay with Trypanosoma cruzi, 3.28%; in assay [5], -47.1%. Moreover, the Percent Effect is 7.69% in assay [6]; -5.26% in the assay filed under Homo sapiens; -37.5% in assay [7]; -62.5% in assay [8]; -5.13% in assay [9].

Regarding `O=C(NCC(F)(F)F)NC1CCCc2c1cnn2CCO` (stereo unspecified), the Percent Effect is -4.5% in assay [1]; 16% in assay [2]; -9.15% in assay [3]; 18.8% in assay [4]; 5.36% with Trypanosoma cruzi; 12.5% in assay [5]. Also, the Percent Effect in assay [6] turned out to be 12.4%; in the assay listed under Homo sapiens, 7.67%; in [7], 2.73%; in assay [8] it was 16.1%; in assay [9], 105%.

Consider `OCCN1CCN(Cc2coc(-c3ccc(Cl)cc3)n2)CC1`, for which the Percent Effect in assay [1] is -2.69%; in assay [2], -2.6%; in assay [3], 3.9%; in assay [4], 4.43%; in the assay on Trypanosoma cruzi it was 3%; in [5], 4.27%. Moreover, the Percent Effect in assay [6] was 1.35%; in the assay filed under Homo sapiens it was -6.89%; in assay [7], 0%; in assay [8], 7.32%; in assay [9], -3.24%.

For `CCc1nc(CCNC(=O)Nc2ccc(C(=O)NC)cc2C)cs1`, the Percent Effect in assay [1] is -9.57%; in assay [2], 0%; in assay [3], -0.875%; in assay [4], 3.65%; in the assay with Trypanosoma cruzi, -3.8%; in [5], -3.65%. For the same compound, the Percent Effect was 4.18% in [6]; 40.4% in the assay listed under Homo sapiens; -2.73% in assay [7]; -1.24% in [8]; -1.65% in [9].

Turning to `N#Cc1ncn(CC(=O)Nc2cc(Cl)ccc2F)n1`, the Percent Effect in assay [1] was -7.02%; in assay [2], 13.7%; in assay [3], 6.62%; in assay [4], 0.779%; in the assay with Trypanosoma cruzi, 1.59%; in assay [5], -4.79%. In addition, the Percent Effect in assay [6] was 1.8%; in the assay listed under Homo sapiens it was -12.8%; in [7], 3.12%; in assay [8], 6.17%; in [9], 1.6%.

`O=C(CCNC(=O)c1ccccc1)Nc1ccncc1`: the Percent Effect in assay [1] is 1.26%; in assay [2], 10.5%; in [3], 6.49%; in assay [4], -0.508%; in the assay on Trypanosoma cruzi it was -4.58%; in assay [5], -8.28%. Further, the Percent Effect in assay [6] was 13.5%; in the assay filed under Homo sapiens, 3.87%; in assay [7] it was 2.13%; in assay [8] it was 10.4%; in [9], -2.65%.

For `Fc1ccc(CNCC2OCCc3cn(CC4CC4)nc32)cc1` (stereo unspecified), the Percent Effect was -3.44% in [1]; 0% in [2]; 12.4% in [3]; 6.39% in [4]; 2.05% in the assay with Trypanosoma cruzi; -4.78% in [5]. Also, the Percent Effect in [6] amounted to 12.4%; in the assay listed under Homo sapiens it was 9.33%; in assay [7], 3.24%; in assay [8], 7.69%; in [9], 8.43%.

As for `O=C(NCCCNC(=O)c1cccc(O)c1)NCc1ccccc1F`, the Percent Effect in [1] is -2.42%; in [2] it was 15.8%; in assay [3], 0.229%; in assay [4], 0.609%; in the assay on Trypanosoma cruzi, 2.63%; in [5], -5.92%. Besides, the Percent Effect in assay [6] was 14.9%; in the assay listed under Homo sapiens, 1.72%; in assay [7], 3.19%; in [8], 15.6%; in assay [9], -3.65%.

For the compound `O=C(c1cccn1Cc1cccs1)N1CCCC1Cn1cccn1` (stereo unspecified), the Percent Effect is -1.97% in assay [1]; -23.7% in assay [2]; -2.11% in assay [3]; 10.5% in assay [4]; 8.68% with Trypanosoma cruzi; -4.68% in assay [5]. Besides, the Percent Effect in assay [6] was 8.38%; in the assay filed under Homo sapiens it was -4.07%; in assay [7], 0.493%; in assay [8], 6.17%; in [9], 3.37%.

`Cc1cc(CNC(=O)NC(C)c2ccc(N3CCOCC3)cc2)no1` (stereo unspecified): the Percent Effect in [1] is -5.74%; in assay [2], 10.4%; in assay [3] it was -1.83%; in assay [4] it was 16.5%; in the assay on Trypanosoma cruzi it was 5.61%; in assay [5], -6.9%. Moreover, the Percent Effect is 11.8% in assay [6]; -5.95% in the assay listed under Homo sapiens; 4.3% in [7]; 8.64% in [8]; -6.04% in assay [9].
